Source: PubChem BioAssay AID1159580 (chemical genetic matrix, 2015)
The whole screen tested about 5,500 compounds, of which about 2,000 (36%) were called active. Another 18% or so got no clear call; they are omitted. Cut-off read from the data, not from the text of the source: active = normalized growth mostly below about 0.91 (no sharp cut-off); inconclusive = no clear call, values can overlap the other calls; inactive = mostly above about 0.92. Some of the results follow.

Assay: chemical genetic growth profiling, strain panel (AID 1159580);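 note: tested at 20 µM; growth read once vehicle control cultures reached saturation at 30 °C; 1 = growth at the plate median or of vehicle wells; lower values mean less growth of the strain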
Conditions: growth OD
[1] = S. cerevisiae deletion strains, locus YAR019C, strain CDC15, hits give low values
[2] = S. cerevisiae deletion strains, locus YBL105C, strain PKC1, hits give low values
[3] = S. cerevisiae deletion strains, locus YBR135W, strain CKS1, hits give low values
[4] = S. cerevisiae deletion strains, locus YBR136W, strain MEC1, hits give low values
[5] = S. cerevisiae deletion strains, locus YBR160W, strain CDC28, hits give low values
[6] = S. cerevisiae deletion strains, locus YDL017W, strain CDC7, hits give low values
[7] = S. cerevisiae deletion strains, locus YDL028C, strain MPS1, hits give low values
[8] = S. cerevisiae deletion strains, locus YDL101C, strain DUN1, hits give low values
[9] = S. cerevisiae deletion strains, locus YDL108W, strain KIN28, hits give low values
[10] = S. cerevisiae deletion strains, locus YDL132W, strain cdc53, hits give low values
[11] = S. cerevisiae deletion strains, locus YDL214C, strain PRR2, hits give low values
[12] = S. cerevisiae deletion strains, locus YDR052C, strain DBF4, hits give low values
[13] = S. cerevisiae deletion strains, locus YDR054C, strain cdc34, hits give low values
[14] = S. cerevisiae deletion strains, locus YDR226W, strain ADK1, hits give low values
[15] = S. cerevisiae deletion strains, locus YDR477W, strain SNF1, hits give low values
[16] = S. cerevisiae deletion strains, locus YER123W, strain YCK3, hits give low values
[17] = S. cerevisiae deletion strains, locus YER133W, strain GLC7, hits give low values
[18] = S. cerevisiae deletion strains, locus YFL009W, strain cdc4, hits give low values
[19] = S. cerevisiae deletion strains, locus YFL029C, strain CAK1, hits give low values
[20] = S. cerevisiae deletion strains, locus YFR003C, strain YPI1, hits give low values
[21] = S. cerevisiae deletion strains, locus YFR019W, strain FAB1, hits give low values
[22] = S. cerevisiae deletion strains, locus YFR028C, strain CDC14, hits give low values
[23] = S. cerevisiae deletion strains, locus YGR040W, strain KSS1, hits give low values
[24] = S. cerevisiae deletion strains, locus YGR052W, strain FMP48, hits give low values
[25] = S. cerevisiae deletion strains, locus YGR092W, strain DBF2, hits give low values
[26] = S. cerevisiae deletion strains, locus YHR030C, strain SLT2, hits give low values
[27] = S. cerevisiae deletion strains, locus YHR079C, strain IRE1, hits give low values
[28] = S. cerevisiae deletion strains, locus YHR082C, strain KSP1, hits give low values
[29] = S. cerevisiae deletion strains, locus YHR205W, strain SCH9, hits give low values
[30] = S. cerevisiae deletion strains, locus YIL147C, strain SLN1, hits give low values
[31] = S. cerevisiae deletion strains, locus YJL095W, strain BCK1, hits give low values
[32] = S. cerevisiae deletion strains, locus YJL128C, strain PBS2, hits give low values
[33] = S. cerevisiae deletion strains, locus YJL157C, strain FAR1, hits give low values
[34] = S. cerevisiae deletion strains, locus YJR016C, strain ILV3, hits give low values
[35] = S. cerevisiae deletion strains, locus YJR066W, strain TOR1 (second series), hits give low values
[36] = S. cerevisiae deletion strains, locus YJR066W, strain TOR1, hits give low values
[37] = S. cerevisiae deletion strains, locus YKL048C, strain ELM1, hits give low values
[38] = S. cerevisiae deletion strains, locus YKL067W, strain YNK1, hits give low values
[39] = S. cerevisiae deletion strains, locus YKL101W, strain HSL1, hits give low values
[40] = S. cerevisiae deletion strains, locus YKL193C, strain SDS22, hits give low values
[41] = S. cerevisiae deletion strains, locus YKL203C, strain TOR2, hits give low values
[42] = S. cerevisiae deletion strains, locus YLR113W, strain HOG1, hits give low values
[43] = S. cerevisiae deletion strains, locus YLR133W, strain CKI1, hits give low values
[44] = S. cerevisiae deletion strains, locus YLR403W, strain SFP1, hits give low values
[45] = S. cerevisiae deletion strains, locus YML070W, strain DAK1, hits give low values
[46] = S. cerevisiae deletion strains, locus YMR001C, strain CDC5, hits give low values
[47] = S. cerevisiae deletion strains, locus YMR205C, strain PFK2 (second series), hits give low values
[48] = S. cerevisiae deletion strains, locus YMR277W, strain FCP1, hits give low values
[49] = S. cerevisiae deletion strains, locus YNL006W, strain LST8, hits give low values
[50] = S. cerevisiae deletion strains, locus YNL020C, strain ARK1, hits give low values
[51] = S. cerevisiae deletion strains, locus YNL161W, strain CBK1, hits give low values
[52] = S. cerevisiae deletion strains, locus YNL183C, strain NPR1, hits give low values
[53] = S. cerevisiae deletion strains, locus YNL207W, strain RIO2, hits give low values
[54] = S. cerevisiae deletion strains, locus YNL222W, strain SSU72, hits give low values
[55] = S. cerevisiae deletion strains, locus YNL307C, strain MCK1 (second series), hits give low values
[56] = S. cerevisiae deletion strains, locus YOL078W, strain AVO1, hits give low values
[57] = S. cerevisiae deletion strains, locus YOL136C, strain PFK27, hits give low values
[58] = S. cerevisiae deletion strains, locus YOR061W, strain CKA2, hits give low values
[59] = S. cerevisiae deletion strains, locus YOR119C, strain RIO1, hits give low values
[60] = S. cerevisiae deletion strains, locus YOR231W, strain MKK1, hits give low values
[61] = S. cerevisiae deletion strains, locus YOR329C, strain SCD5, hits give low values
[62] = S. cerevisiae deletion strains, locus YPL031C, strain PHO85, hits give low values
[63] = S. cerevisiae deletion strains, locus YPL153C, strain RAD53, hits give low values
[64] = S. cerevisiae deletion strains, locus YPL204W, strain HRR25, hits give low values
[65] = S. cerevisiae deletion strains, locus YPL209C, strain IPL1, hits give low values
[66] = S. cerevisiae deletion strains, locus YPL256C, strain CLN2, hits give low values
[67] = S. cerevisiae deletion strains, locus YPR025C, strain CCL1, hits give low values
[68] = S. cerevisiae deletion strains, locus YPR106W, strain ISR1, hits give low values
[69] = S. cerevisiae deletion strains, locus YPR111W, strain DBF20, hits give low values
[70] = S. cerevisiae deletion strains, strain NNK1, hits give low values
[71] = S. cerevisiae deletion strains, strain TSCII, hits give low values
[72] = S. cerevisiae deletion strains, locus YAL013W, strain DEP1, hits give low values
[73] = S. cerevisiae deletion strains, locus YDR150W, strain NUM1, hits give low values
[74] = S. cerevisiae deletion strains, locus YGR078C, strain PAC10, hits give low values
[75] = S. cerevisiae deletion strains, locus YGR229C, strain SMI1, hits give low values
[76] = S. cerevisiae deletion strains, locus YMR263W, strain SAP30, hits give low values
[77] = S. cerevisiae deletion strains, locus YNL128W, strain TEP1, hits give low values
[78] = S. cerevisiae deletion strains, locus YNL153C, strain GIM3, hits give low values

Measured: normalized growth

O=C1Nc2ccccc2/C1=C\c1ccc(Cl)cc1
inactive: [1] 0.946 | [2] 0.943 | [3] 0.94 | [4] 0.941 | [5] 0.947 | [6] 0.945 | [7] 0.947 | [8] 0.967 | [9] 0.948 | [10] 0.94 | [11] 0.801 | [12] 0.954 | [13] 0.927 | [14] 0.937 | [15] 0.817 | [16] 0.8 | [17] 0.815 | [18] 0.942 | [19] 0.95 | [20] 0.942 | [21] 0.924 | [22] 0.941 | [23] 0.823 | [24] 0.779 | [25] 0.82 | [27] 0.776 | [28] 0.794 | [30] 0.944 | [31] 0.741 | [32] 0.852 | [33] 0.819 | [34] 0.946 | [35] 0.651 | [36] 0.781 | [37] 0.862 | [38] 0.867 | [39] 0.829 | [40] 0.942 | [41] 0.91 | [43] 0.818 | [44] 0.714 | [45] 0.81 | [46] 0.94 | [47] 0.825 | [48] 0.936 | [49] 0.956 | [50] 0.801 | [51] 0.948 | [52] 0.788 | [53] 0.947 | [54] 0.945 | [55] 0.844 | [56] 0.951 | [57] 0.833 | [58] 0.853 | [59] 0.9 | [60] 0.863 | [61] 0.949 | [62] 0.816 | [63] 0.836 | [64] 0.824 | [65] 0.943 | [67] 0.943 | [68] 0.926 | [69] 0.917 | [70] 0.92 | [71] 0.949
active: [26] 0.755 | [29] 0.519 | [42] 0.692 | [66] 0.742

O=C1Nc2ccccc2/C1=C\c1cccc([N+](=O)[O-])c1
inactive: [1] 0.974 | [2] 0.967 | [3] 0.974 | [4] 0.972 | [5] 0.979 | [6] 0.97 | [7] 0.971 | [8] 0.97 | [9] 0.968 | [10] 0.962 | [11] 0.983 | [12] 0.97 | [13] 0.957 | [14] 0.969 | [15] 0.971 | [16] 0.985 | [17] 1 | [18] 0.965 | [19] 0.982 | [20] 0.965 | [21] 0.987 | [22] 0.961 | [23] 0.967 | [24] 1.02 | [25] 0.921 | [26] 0.959 | [27] 0.913 | [28] 1.06 | [29] 0.848 | [30] 0.967 | [31] 0.955 | [32] 0.923 | [33] 0.985 | [34] 0.967 | [35] 0.981 | [36] 1.05 | [37] 0.971 | [38] 0.995 | [39] 0.967 | [40] 0.963 | [41] 1.05 | [42] 0.939 | [43] 0.975 | [44] 0.907 | [45] 0.993 | [46] 0.97 | [47] 0.994 | [48] 0.969 | [49] 0.979 | [50] 0.959 | [51] 0.965 | [52] 1.05 | [53] 0.963 | [54] 0.986 | [55] 0.957 | [56] 0.966 | [57] 0.985 | [58] 0.991 | [59] 1.07 | [60] 1.04 | [61] 0.973 | [62] 0.972 | [63] 0.992 | [64] 0.968 | [65] 0.974 | [66] 0.954 | [67] 0.978 | [68] 0.973 | [69] 0.966 | [70] 0.967 | [71] 0.963

O=C1NC(=O)/C(=C/c2ccc(OS(=O)(=O)c3ccc(Cl)cc3)cc2)N1
inactive: [72] 1 | S. cerevisiae deletion strains, locus YBR229C, strain ROT2, hits give low values 1.03 | [8] 0.983 | S. cerevisiae deletion strains, locus YDL134C, strain PPH21, hits give low values 0.991 | [73] 0.957 | S. cerevisiae deletion strains, locus YEL061C, strain CIN8, hits give low values 1.01 | [74] 0.983 | [75] 1.01 | [26] 0.989 | S. cerevisiae deletion strains, locus YHR087W, strain rtc3, hits give low values 1.02 | S. cerevisiae deletion strains, locus YJL187C, strain SWE1, hits give low values 1.04 | S. cerevisiae deletion strains, locus YJR043C, strain POL32, hits give low values 0.982 | S. cerevisiae deletion strains, locus YJR075W, strain HOC1, hits give low values 1.03 | S. cerevisiae deletion strains, locus YLR039C, strain RIC1, hits give low values 1.02 | S. cerevisiae deletion strains, locus YLR058C, strain SHM2 (second series), hits give low values 1.02 | S. cerevisiae deletion strains, locus YLR085C, strain ARP6, hits give low values 0.999 | S. cerevisiae deletion strains, locus YLR262C, strain YPT6, hits give low values 0.996 | S. cerevisiae deletion strains, locus YML094W, strain GIM5, hits give low values 1 | S. cerevisiae deletion strains, locus YMR219W, strain ESC1, hits give low values 1.01 | [76] 1 | [77] 0.978 | [78] 0.99 | S. cerevisiae deletion strains, locus YNL298W, strain CLA4 (second series), hits give low values 0.976 | S. cerevisiae deletion strains, locus YNL322C, strain KRE1, hits give low values 0.998 | S. cerevisiae deletion strains, locus YNR030W, strain Alg12, hits give low values 1 | S. cerevisiae deletion strains, locus YPL055C, strain LGE1, hits give low values 1.06 | S. cerevisiae deletion strains, locus YPL241C, strain CIN2, hits give low values 1 | S. cerevisiae deletion strains, locus YPR135W, strain CTF4, hits give low values 0.978 | S. cerevisiae strains, strain wild type, hits give low values 0.964

Cc1cc(C)c(/C=C2\C(=O)Nc3ccccc32)[nH]1
inactive: [72] 0.967 | S. cerevisiae deletion strains, locus YAL040C, strain CLN3, hits give low values 1.06 | S. cerevisiae deletion strains, locus YCL061C, strain MRC1 (second series), hits give low values 0.994 | [73] 0.939 | S. cerevisiae deletion strains, locus YDR363W, strain ESC2, hits give low values 0.987 | S. cerevisiae deletion strains, locus YER002W, strain NOP16, hits give low values 0.999 | [74] 0.991 | [75] 0.917 | [76] 0.99 | [77] 0.935 | [78] 0.872 | S. cerevisiae deletion strains, locus YNL175C, strain NOP13, hits give low values 0.992 | S. cerevisiae deletion strains, locus YNL197C, strain WHI3, hits give low values 0.934 | S. cerevisiae deletion strains, locus YNL224C, strain SQS1, hits give low values 0.929
active: S. cerevisiae deletion strains, locus YMR307W, strain GAS1, hits give low values 0.887 | S. cerevisiae deletion strains, locus YOR083W, strain WHI5 (second series), hits give low values 0.847
